# Source: PubChem BioAssay (Sanford-Burnham Center for Chemical Genomics)
# This is a sample that favours compounds with a hit; in the whole collection about 2.6% have one here.
# APOBEC3A inh: APOBEC3A ssDNA deaminase inhibitors, primary screen, selectivity assay for APOBEC3G inhibitor project, biochemical, FAM/TAMRA oligo cleavage fluorescence. DNA dC->dU-editing enzyme APOBEC-3A (Homo sapiens), P31941. recombinant A3A, FAM/TAMRA ssDNA deamination fluorescence. inhibition, % at 20 µM. 330,000 tested, 0.41% active;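 active means at least 40% inhibition at 20 µM here, with at most 30% in a related deaminase screen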
# PABP polyA inh: PABP poly(A) RNA binding inhibitors, primary screen, biochemical, fluorescence polarization, uHTS; calls only at 35 µM; 290,000 tested, 1% active; AID 2014, 2009; Polyadenylate-binding protein 1 (Homo sapiens), P11940;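 further: calls also rest on retests at 20 µM and on dose response follow-up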
# Target sequence (P11940 whole entry, looked up): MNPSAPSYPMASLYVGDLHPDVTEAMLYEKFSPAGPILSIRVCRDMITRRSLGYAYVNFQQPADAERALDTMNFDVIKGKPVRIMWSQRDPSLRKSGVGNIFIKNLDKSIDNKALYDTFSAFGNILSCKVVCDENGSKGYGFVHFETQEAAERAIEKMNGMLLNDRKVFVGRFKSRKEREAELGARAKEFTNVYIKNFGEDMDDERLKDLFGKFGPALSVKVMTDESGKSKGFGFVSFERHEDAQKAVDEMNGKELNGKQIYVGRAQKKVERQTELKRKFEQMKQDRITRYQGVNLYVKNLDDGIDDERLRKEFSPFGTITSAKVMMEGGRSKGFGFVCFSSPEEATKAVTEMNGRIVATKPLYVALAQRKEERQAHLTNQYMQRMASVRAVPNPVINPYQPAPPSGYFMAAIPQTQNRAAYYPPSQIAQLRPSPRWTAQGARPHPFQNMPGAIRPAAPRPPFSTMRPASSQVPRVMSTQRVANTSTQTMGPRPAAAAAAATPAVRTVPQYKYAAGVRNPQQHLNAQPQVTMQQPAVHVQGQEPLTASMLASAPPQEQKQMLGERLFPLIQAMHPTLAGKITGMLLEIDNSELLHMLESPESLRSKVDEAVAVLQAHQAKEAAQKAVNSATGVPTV
# PHOSPHO1 block: PubChem AID 1565; inhibition, % at 13.3 µM; recombinant PHOSPHO1, absorbance phosphatase assay; Phosphoethanolamine/phosphocholine phosphatase (Homo sapiens), Q8TCT1; 290,000 tested, 1.1% active; in the data active means inhibition above about 60%
# PABP1 MLLE inh: inhibitors of PABP1 MLLE–PAM2 peptide binding, primary screen, biochemical, fluorescence polarization, FITC-PAM2, GST-MLLE | Polyadenylate-binding protein 1 (Homo sapiens), P11940 | inhibition, % at 20 µM | 360,000 tested, 0.36% active; in the data active means inhibition above about 35%, passing the limit was not always enough
# APOBEC3G inh: APOBEC3G DNA deaminase inhibitors, primary screen, biochemical, fluorescence, single-stranded DNA substrate, uHTS. DNA dC->dU-editing enzyme APOBEC-3G (Homo sapiens), Q9HC16. recombinant A3G, ssDNA deamination FAM/TAMRA fluorescence. inhibition, % at 20 µM. 330,000 tested, 0.28% active. AID 493012, 2011;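 active means inhibition of at least 40% at 20 µM, with no more than 30% in the related APOBEC3A deaminase screen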
# eIF4H inh: human eIF4H binding inhibitors, primary screen, translation initiation inhibitor project, biochemical, uHTS, fluorescence polarization | AID 2012, 2009 | Eukaryotic translation initiation factor 4H (Homo sapiens), Q15056 | 290,000 tested, 0.94% active | eIF4H fluorescence polarization binding assay | inhibition, % at 35 µM;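 further: calls also rest on retests at 20 µM and on dose response follow-up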
# Numbers stand for hits; – = inactive; ? = inconclusive; · = no result given; + = active, no number. Unless noted, how the calls were made is not given here.
SMILES,APOBEC3A inh,PABP polyA inh,PHOSPHO1 block,PABP1 MLLE inh,APOBEC3G inh,eIF4H inh
COc1ccc(-c2oc(=O)n(C)c2-c2ccc(OC)cc2)cc1,–,–,61,–,–,–
S=c1nc(-c2cccc(Cl)c2)[nH][nH]1,·,–,–,–,·,–
Cc1noc(C(F)(F)F)c1C(=O)NNC(=O)c1cccc(C(F)(F)F)c1,–,–,–,–,–,–
CCOC1=C2[C@@H](CN(S(=O)(=O)c3ccc(C)cc3)[C@H]2c2ccc(Cl)cc2)[C@H]2C(=O)N(c3ccccc3)C(=O)[C@H]2C1,·,·,·,–,·,·
CCOC(=O)C1=C(C)Nc2nc(SCC)nn2C1c1ccc(OC)cc1 (stereo unspecified),–,–,–,–,–,–
Cc1ccc(C(=O)N/N=C/c2cccc(OC(=O)/C=C/c3ccco3)c2)cn1,–,–,–,–,–,86
Cc1csc(NC(=O)c2ccc(S(C)(=O)=O)cc2)n1,–,–,–,–,–,–
Cc1nc2ccccc2n1CCc1nc2c3ccccc3nc(=S)n2[nH]1,–,–,86,–,–,–
O=C(NCCSCc1ccco1)Nc1ccccc1,–,–,74,–,–,–
C=CCNC(=S)NNC(=O)c1cccn(Cc2ccc(Cl)c(Cl)c2)c1=O,–,–,78,–,–,–
COc1ccc(S(=O)(=O)C(C#N)c2nc3ccccc3nc2N2CCC(C)CC2)cc1 (stereo unspecified),–,+,100,·,–,64
O=C(O)c1ccc(Cl)c(NC(=S)NC(=O)c2ccccc2[N+](=O)[O-])c1,–,–,–,47,–,–
CCOc1ccc2nc3c(cc2c1)CN(CCCO)C(=NCCOC)S3,–,–,91,–,–,–
O=C(O)c1ccccc1SC1CC(=O)N(c2cccc3ccccc23)C1=O (stereo unspecified),·,–,–,39.5,·,–
N#C/C(=C\c1cn(CC(=O)N2CCCCC2)c2ccccc12)C(=O)NCc1ccc2c(c1)OCO2,–,+,–,–,–,62
CCOc1cc(CNc2ccccc2SC)ccc1O,–,–,–,·,–,–
CC(OC(=O)/C=C/c1ccccc1)C(=O)Nc1cccc(C#N)c1 (stereo unspecified),–,·,·,–,–,·
COc1ccccc1-c1csc(C(O)c2ccccc2)n1 (stereo unspecified),·,·,·,–,·,·
Cc1cc(C)cc(CC(=O)N2CCC2(C)C(=O)NS(=O)(=O)c2cccc(OC(F)F)c2)c1 (stereo unspecified),·,·,·,–,·,·
CCOc1ccccc1CNC(=O)c1cc2oc3ccccc3c2n1C,–,–,–,–,–,–
CN(C)c1ccc(NC(=O)c2ccc(COc3cccc(Cl)c3)o2)cc1,–,–,92,–,–,–
Cc1cc(C)c[n+](-c2[nH]c(=O)sc2/C=N/N=C(\[O-])c2cccnc2)c1,–,–,–,36,–,–
CCCCOP(=O)(OCCCC)C(Nc1ccccc1)c1ccc2c(c1)OCO2 (stereo unspecified),·,+,–,–,·,+
O=C(CCCn1c(=S)[nH]c2cc3c(cc2c1=O)OCO3)N1CCN(c2ccc(F)cc2)CC1,–,–,69,–,–,–
Cc1ccccc1N=C(N)Nc1ccccc1C,–,·,·,58,–,·
SMILES,APOBEC3A inh,PABP polyA inh,PHOSPHO1 block,PABP1 MLLE inh,APOBEC3G inh,eIF4H inh
Oc1c(C(c2ccco2)N2CCOCC2)sc2ncnn12 (stereo unspecified),–,+,90,–,–,–
CCN1C(=O)CC(Sc2ccccc2C(=O)O)C1=O (stereo unspecified),–,–,–,–,–,–
Oc1ccc(/C=N/Nc2cccc3cccnc23)c(O)c1,–,–,–,–,–,–
CC(=O)c1ccc(NC(=S)Nc2ccc3[nH]c(=O)[nH]c3c2)cc1,–,–,–,–,–,–
CSc1nc(COC(=O)NC(C)C)c(COC(=O)NC(C)C)n1Cc1ccccc1,·,·,·,–,·,·
CC1(C)CC(N2CCOCC2)=CC(=S)N1,·,·,·,–,·,·
COc1ccc(C2=NC(=O)/C(=C\c3cc(OC)c(OC)c(OC)c3)O2)cc1,·,–,–,61.3,·,–
CCN=c1scc(-c2ccco2)n1/N=C/c1ccc(O)cc1,–,–,80,–,–,–
